About 83,000 compounds went through this panel and 20% of them were active in at least one assay; those are over-represented in the sample as a whole.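 Treatment: one concentration, 48 hours, 96-well format. Scoring: percent growth, with anything below 10 considered active.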 Values without a mark were called inactive.

This assay relates to SF-295 CNS. Briefly: NCI-60 one-dose screen, 48 h (100 = growth as untreated, 0 = no growth, -100 = all killed). As to conditions: 10 µM unless noted.
As to `COc1ccc(C2=Nc3c/c(=C\c4c(O)[nH]c5cc(Cl)ccc45)ccc3=N2)cc1`, the growth is 57.9%.

Turning to `CCCCCCCCCCCCCCCCCCOc1ccccc1CC(=O)NCC[N+]1(C)CCOCC1`, the growth was 62.8%.

`Cc1ccc(-c2cc(C(=O)N3N=C(c4ccc(N)cc4)CC3c3ccc(Cl)cc3)c3ccccc3n2)cc1` (configuration not stated): the growth is 21.4%.

Regarding `O=C(CN1C(=O)/C(=C/c2ccco2)SC1=S)NCCc1c[nH]c2ccc(F)cc12`, the growth was 99.4%.

`CCN(CC)CCN(CCN(CC)CC)c1ccccc1`: the growth is 111%.

For the compound `COc1cc(C(=O)C(=O)c2cc(OC)c(O)c(OC)c2)cc(OC)c1O`, the growth is 109%.

For `O=C(/C=C/c1ccc(Br)cc1)c1ccc(-n2cc(CN3CCN(c4cc5c(cc4F)c(=O)c(C(=O)O)cn5C4CC4)CC3)nn2)cc1`, the growth is 87.6%.

The values above are taken from PubChem BioAssay (NCI).
